Screens: PubChem, several laboratories
ADAM17 inh: inhibits human ADAM17; inhibition, % at 6.95 µM; recombinant ADAM17, EDANS/DABCYL FRET peptide cleavage; hit rate 0.83% among 370,000; AID 720648; P78536;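 active = inhibition above the mean of compounds lying between control limits plus 3 SD, set per campaign, cut at about 8.5% in these data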;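 also: 0% = DMSO-only wells as the low control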
ADAM10 inh: ADAM10 inhibition, QFRET primary screen; recombinant ADAM10, EDANS/DABCYL FRET peptide cleavage, 3 h; inhibition, % at 7 µM; hit rate 0.62% among 370,000;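 active = inhibition above a per-campaign cutoff equal to the mean of compounds falling between control-based bounds plus 3 SD, cut at about 20% in these data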;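 also: 0% = DMSO wells while the 100% control is not disclosed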
proKLK7 act: activates the human kallikrein-7 zymogen; P49862; purified proKLK7, EDANS-DABCYL substrate fluorescence; 100% is mature enzyme control, 0% vehicle; activation, % at 7 µM; hit rate 0.9% among 370,000;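 active = activation above the mean of all tested compounds plus 3 SD, computed per campaign excluding outliers beyond control limits, cut at about 13% in these data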
Target sequence (P49862 whole entry, looked up): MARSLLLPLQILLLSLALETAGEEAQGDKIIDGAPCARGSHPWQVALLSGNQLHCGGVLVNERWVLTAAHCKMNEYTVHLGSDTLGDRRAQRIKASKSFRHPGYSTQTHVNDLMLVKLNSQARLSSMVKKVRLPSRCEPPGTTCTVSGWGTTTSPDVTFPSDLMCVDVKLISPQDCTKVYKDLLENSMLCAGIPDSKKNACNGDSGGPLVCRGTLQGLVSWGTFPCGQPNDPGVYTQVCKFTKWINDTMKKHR
sPLA2-III inh: Inhibits HGIII-sPLA2 liposome hydrolysis, primary screen. Q9NZ20. hit rate 0.56% among 370,000. QFRET BODIPY PC-A2 liposome hydrolysis, fluorescence. inhibition, % at 12.2 µM;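 active = inhibition above mean plus 3 SD of compounds lying within the high and low control bounds, cut at about 19% in these data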;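 also: 0% = median of test compound wells and 100% = no enzyme DMSO wells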
NRP1-CendR mod: modulators of CendR peptide binding to human neuropilin-1. AID 602438. hit rate 0.85% among 360,000. inhibition, % at 25 µM. FAM-RPARPAR peptide binding to NRP-1, fluorescence polarization;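 active = inhibition or corrected inhibition above about 18%, plus a signal ratio from 0.5 to 1.5, limit read from the data, passing the limit was not always enough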
The depositor's hits bear a star; i = inactive; · = no result given. In the library only some 3.4% were active in any assay of this set; here they are far more common.

SMILES	ADAM17 inh	ADAM10 inh	proKLK7 act	sPLA2-III inh	NRP1-CendR mod
Cc1ccc(NC2CCCN(C(=O)c3ccc4nccnc4c3)C2)cc1C (stereo unspecified)	0.3	4.0	-0.1	-5.8	43.3*
CCOCCCNC(=O)CN(Cc1ccc(Cl)cc1)S(C)(=O)=O	5.8	-5.2	0.2	10.0	3.0
COCCCNC(=O)C[C@H]1C[C@@]2(C(=O)OC)C(=C[C@H](COCc3ccccc3)O[C@@H]2C)N(CCc2ccc(OC)c(OC)c2)C1=O	0.1	2.9	0.1	2.7	·
CCOC(=O)c1[nH]c(C)c(C(=O)NCc2ccc(C)cc2)c1C	1.4	2.2	0.3	8.3	5.7
CCCC(=O)Nc1ccc(C(=O)NNC(=S)NC(=O)c2cccs2)cc1	-3.5	6.3	-0.3	17.4	-3.1
COCCCNC(=S)N1CCN(Cc2ccc3c(c2)OCO3)CC1	5.9	4.7	-0.2	5.5	21.1*
C[C@H](O)[C@@H]1C(=O)N2CCc3c([nH]c4c(-c5ccc6c(c5)OCO6)cccc34)[C@@H]2C[C@@H]1N(C)C(=O)NC1CCCCC1	-16.0	-48.8	0.1	-42.8	·
CCOC(=O)C(C(=O)OCC)C(Nc1ccccc1)c1ccccc1 (stereo unspecified)	-3.9	-2.1	-1.0	1.9	-8.4
COc1ccc([C@H]2Cc3cccc(O)c3C(=O)O2)cc1O	-5.5	-7.8	-0.5	-7.6	31.2*
C=CCN1C(=O)[C@H](CC(=O)N2CCC(c3ccccc3)CC2)[C@@]2(C(=O)OCC)CCCC=C12	4.6	11.2	0.6	0.1	·
C/C(CC(=O)Nc1ccc([N+](=O)[O-])cc1)=N/NC(=O)C1C2CCCCC21 (stereo unspecified)	-0.5	6.0	0.4	-7.5	7.4
CCCCCC(C)NC(=S)NC(=O)c1cc(S(=O)(=O)N2CCOCC2)ccc1C (stereo unspecified)	5.2	-0.3	0.1	-12.7	26.1*
COC(=O)C1=CN(Cc2ccc(OC)c(OC)c2)C=C(C(=O)OC)C1c1cccc(OC)c1OC	i	i	-15.7	-0.1	3.1
COc1ccc(C(=O)CSc2nnc(-c3ccccn3)n2-c2ccccc2)cc1	2.8	4.9	-0.1	-23.1	·
O=S1(=O)NC(C2CC2c2ccccc2)CCO1 (stereo unspecified)	-4.0	4.5	0.7	7.3	23.3*
O=S(=O)(c1cccs1)N1CCC(c2cn3ccccc3n2)CC1	-9.1	-31.0	0.9	1.7	·
Cc1cc(NC(c2ccc(Cl)cc2)c2ccc3cccnc3c2O)no1 (stereo unspecified)	0.8	12.3	0.0	35.2*	13.2
CCN(CC)C(=O)Cn1cc(S(=O)(=O)CC(=O)NCc2ccc(C)cc2)c2ccccc21	-3.9	0.3	0.6	-4.2	21.9*
C=CCNC(=O)CN(C(=O)Cc1ccc(Cl)cc1)c1cccc(Br)c1	4.3	8.1	-0.4	-1.8	·
COC(=O)C(C)Sc1nnc(SC(C)C(=O)OC)s1 (stereo unspecified)	-4.9	5.1	-0.3	7.5	35.8*
CC(C)NC(=O)[C@]1(C)CCC[C@@]2(C)C3CC[C@@]4(C)C[C@]3(CCC21)CC4=O (stereo partly specified)	-4.5	0.6	0.2	-3.7	14.7
O=C(NCCN1CCC(Cc2ccccc2)CC1)C1CCCN(S(=O)(=O)c2cccs2)C1 (stereo unspecified)	-1.5	-3.5	0.3	-18.9	·
NC(=O)CC(NC(=O)c1ccc(Br)cc1)c1ccc(N2CCN(c3ccccc3)CC2)c([N+](=O)[O-])c1 (stereo unspecified)	-2.3	4.8	0.2	-4.3	9.4
COc1ccc(/C=N\NC(=O)c2cc(O)c(O)c(O)c2)cc1COc1ccc(C(=O)OCC(C)C)cc1	1.2	5.5	-0.3	25.1*	-30.5
O=C1c2ccccc2C(=O)c2[nH]c(=O)[nH]c21	-6.4	-1.6	-0.2	3.1	28.0*
SMILES	ADAM17 inh	ADAM10 inh	proKLK7 act	sPLA2-III inh	NRP1-CendR mod
Cc1ccc(-c2cc(=O)c3cc(F)ccc3[nH]2)cc1	0.9	-1.5	-0.3	-1.9	1.9
CCOC(=O)c1[nH]c2ccc(F)cc2c1NC(=O)CCN1CCSCC1	-20.6	-45.9	0.2	0.7	18.3
N/C(CSc1ccc(Cl)cc1)=N\S(=O)(=O)c1ccc(Cl)cc1	0.2	7.8	0.0	-31.6	28.8*
CCC1=C(OC(=O)N(CC)CC)N2C(=O)OC(=NCCOC)[C@]2(Cc2ccccc2)[C@H]2C1=CC[C@H]1C(=O)N(C)C(=O)[C@H]12	-1.0	2.5	0.8	-5.0	24.2*
CC(C)(C)OC(=O)NCCC(=O)Oc1ccc2ccc(=O)oc2c1	·	·	·	·	7.3
CC1CCC/C(=N\NC(=O)c2ccncc2)C1 (stereo unspecified)	-0.5	8.8	0.1	-0.1	30.0*
CC(C)c1onc(C(=O)NCCc2ccccc2)c1[N+](=O)[O-]	-0.9	9.2	0.2	3.5	7.6
N#CC(C#N)=c1ccc2c(c1)N1C3=C(CCCC3)CC3CCCCC31N=2 (stereo unspecified)	-3.5	2.4	-0.4	13.5	-32.0
COc1ccc(CN(C(=O)CSc2nnc(-c3c[nH]c4ccccc34)o2)c2ccc(F)cc2)cc1OC	8.1	21.5*	0.6	-26.6	10.9
CCC(C)N(C(=O)c1ccc(CNC(=O)c2cccc(Br)c2)cc1)C(C)CC (stereo unspecified)	0.7	6.0	-0.3	-16.9	·
Nn1c(SCc2cccc3ccccc23)nnc1-c1n[nH]c2c1CCC2	0.7	-1.4	-0.5	-2.5	·
COc1ccc(S(=O)(=O)N2CCc3ccccc3C2)cc1OC	3.8	20.6*	-0.7	-14.6	1.3
Cc1ccc(/C(N)=N/OC(=O)c2ccc(Cl)cc2Cl)cc1	-0.1	5.0	-0.2	-2.4	51.7*
Cc1ccccc1C(=O)NC1CCCCN(C(C)C)C1=O (stereo unspecified)	-2.9	-1.8	-0.3	3.5	·
CSc1ncccc1C(=O)OCC(=O)Nc1ccc(C)c(S(=O)(=O)N2CCOCC2)c1	0.1	-0.1	0.7	-15.4	20.3*
Cc1ccc(-n2c(SCC(=O)C(C)(C)C)nnc2-c2cccc(C)c2)cc1	3.7	-6.3	0.4	0.9	·
NC(=O)C1CCN(c2ncc(Br)cn2)CC1	-4.0	-20.0	·	1.8	·
COC(=O)C[C@H]1CC[C@@H]2[C@H](COc3ccc(NC(=O)c4ccccc4OC)cc3C(=O)N2C)O1	0.8	2.1	-0.9	8.3	·
CC(C)(C)c1ccc(S(=O)(=O)N2CCN(c3ncccn3)CC2)cc1	2.0	2.2	0.2	-5.0	26.9*
CCCC[C@H]1C2CC(OC(=O)Nc3ccccc3Cl)C(C2)[C@H]2CCCCN21 (stereo partly specified)	-4.7	-7.3	0.5	13.2	·
C[C@H]1[C@H](NC(=O)c2ccc(C(F)(F)F)cc2)CC[C@@]23CCCN2C(=O)CCC[C@@H]13	0.7	1.0	·	5.6	·
COc1ccc(CNc2nn3c(-c4cccc(C(=O)N(C)C)c4)cnc3s2)cc1	2.1	0.3	-0.1	-5.5	29.9*
N#CCS(=O)(=O)c1ccccc1	-2.6	-4.3	0.6	-5.3	23.7*
